Our source for the Inhibition values is ChEMBL document CHEMBL4296182, “CO-ADD screening of NIH NCI Diversity Set V”.

Potency and affinity values are given separately.

This assay relates to Candida albicans. To be noted: 20 µM.
Consider `CC1(C)C2CCC(CN=C(N)CSS(=O)(=O)O)C1C2` (configuration not stated), for which the Inhibition was -2.77%. To `C[C@@H]1C[C@H]2OC(=O)[C@@]3(C)CCC[C@@](C)([C@@H]23)[C@@]1(O)CCc1ccoc1` belongs -0.12%; to `c1cc(-n2nnc3cnccc32)ccn1`, -1.34%. To `Cn1c(=O)c2c(nc(N3CCOCC3)n2C)n(C)c1=O` belongs 2.91%; to `CC(=O)Oc1ccc(OC(C)=O)c2c1CC1(C)OC1(C)C2` (configuration not stated), -0.12%; to `COc1cnc(SC)nc1Nc1ccc(C#N)cc1`, 4.47%. As for `CCN(CC)C(=O)Cn1ccc(NC(C)=O)nc1=O`, the Inhibition was 0.38%. To `O=C1c2ccccc2C(=O)c2[nH]cnc21` belongs 6.65%; to `S=C(Nc1ccccc1)Nc1nccs1`, 19.1%.

On to `O=c1[nH]cc(Cl)cc1Cl`, for which the Inhibition is -0.92%. For the compound `CC(=O)Nc1ccc(S(=O)(=O)N/N=c2/sc3ccccc3n2C)cc1N`, the Inhibition is -0.64%. In the case of `Oc1ccc(N/C(S)=N/c2ccccc2)cc1`, the Inhibition came to 4.77%. Take `CC(C)COc1nc2c(c(=O)n(C)c(=O)n2C)n1C`: the Inhibition was 2.67%. As to `Cc1ccc(S(=O)(=O)CCOC(=O)CNC(=O)OCc2ccccc2)cc1`, the Inhibition stood at 2.97%.

On to `N#CC1=C(Nc2ccccc2Cl)SC(c2ccccc2O)NC1=O` (configuration not stated), for which the Inhibition came out at 4.82%.

Turning to `CC(C)(C)CC(C)(C)n1nnnc1N`, the Inhibition worked out at 0.83%. For the compound `c1ccc(Sc2ncccn2)nc1`, the Inhibition stood at 3.74%. With `Cc1ccc(/N=N/c2ccc(N)cc2C)c(S(N)(=O)=O)c1`, the Inhibition is 2.21%. The same measure for `CC(=C/c1ccccc1)/C=C1/NC(=S)NC1=O`: 2.17%; for `Cc1cn(C2CC(O)C(CO)O2)c(=O)n(Cc2ccccc2)c1=O` (configuration not stated): 1.89%; for `COC1OCC(O)C(NC(=O)N(C)N=O)C1O` (configuration not stated): 5.35%.

For `Cc1cccc2cc3cccc(C)c3nc12`, the Inhibition came to 0.25%.

What is called Inhibition is the change of the read-out against control, counted positive when it falls.
